Assay results reported in PubChem BioAssay (EPA / NIEHS).
Inconclusive results are not listed. Calls of active or inactive are those of the source. How the source made its calls, unless noted: active means hit-call score of the fitted dose curve at least 0.9, where 1 is the maximum; inactive means score below 0.9.

Key:
[1] = read-out: Collagen I, COL1A1 (gene 1277); assay: BSK_MyoF_CollagenI: BioMAP Diversity Plus: MyoF Assay for Collagen I Biomarker Activity (AID 2284238); settings: primary human lung fibroblasts
Summary of the method: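 Multiplexed primary human lung fibroblast system; Collagen I measured by ELISA at 24 h post-dose. Increases are referenced to DMSO.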

[2] = read-out: Collagen III, COL3A1 (gene 1281); assay: BSK_MyoF_CollagenIII: BioMAP Diversity Plus: MyoF Assay for Collagen III Biomarker Activity (AID 2284239); settings: primary human lung fibroblasts
Summary of the method: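 Compounds are added to primary human lung fibroblasts and left for 24 hours. Collagen III is then quantified by ELISA. Analysis takes DMSO as baseline and fits increases in signal.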

[3] = read-out: Interleukin 17F (IL17F), IL17F (gene 112744); assay: BSK_BT_xIL17F: BioMAP Diversity Plus: BT Assay for Interleukin 17F (IL17F) Biomarker Activity (AID 2284243); settings: primary human B cells with PBMC
Summary of the method: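 Measures secreted IL-17F from a human B cell plus PBMC co-culture at 24 h post-dose by Luminex xMAP, with DMSO defining baseline activity.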

[4] = read-out: Actin alpha 1 (ACTA1), ACTA1 (gene 58); assay: BSK_MyoF_ACTA1: BioMAP Diversity Plus: MyoF Assay for Actin alpha 1 (ACTA1) Biomarker Activity (AID 2284244); settings: primary human lung fibroblasts
Summary of the method: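 Measured by ELISA: alpha-smooth muscle actin in human primary lung fibroblasts 24 h after dosing, with DMSO as baseline and upward signal change as the fitted direction.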

[5] = read-out: Interleukin 2 (IL2), IL2 (gene 3558); assay: BSK_BT_xIL2: BioMAP Diversity Plus: BT Assay for Interleukin 2 (IL2) Biomarker Activity (AID 2284245); settings: primary human B cells with PBMC
Summary of the method: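 Secreted interleukin-2 from human B cell/PBMC co-cultures, measured 24 h post-dosing by Luminex multiplex immunoassay. Upward-direction curve fitting against DMSO baseline.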

[6] = read-out: Basic fibroblast growth factor (bFGF), FGF2 (gene 2247); assay: BSK_MyoF_bFGF: BioMAP Diversity Plus: MyoF Assay for Basic fibroblast growth factor (bFGF) Biomarker Activity (AID 2284246); settings: primary human lung fibroblasts
Summary of the method: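 In this multiplexed cell system, lung fibroblasts (human primary) receive test chemical for 24 h before ELISA detection of bFGF; DMSO defines baseline and the analysis direction is positive.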

[7] = read-out: Collagen IV, COL4A1 (gene 1282); assay: BSK_MyoF_CollagenIV: BioMAP Diversity Plus: MyoF Assay for Collagen IV Biomarker Activity (AID 2284247); settings: primary human lung fibroblasts
Summary of the method: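 Activity is scored as a signal increase over DMSO in an ELISA for Collagen IV, measured on human lung fibroblasts at 24 h after chemical treatment. Cytotoxicity is checked in parallel cultures by sulforhodamine B total-protein staining.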

[8] = read-out: Plasminogen activator inhibitor-1 (PAI1), SERPINE1 (gene 5054); assay: BSK_MyoF_PAI1: BioMAP Diversity Plus: MyoF Assay for Plasminogen activator inhibitor-1 (PAI1) Biomarker Activity (AID 2284256); settings: primary human lung fibroblasts
Summary of the method: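 Activity reflects increased PAI-1, determined by ELISA and compared with DMSO, in human lung fibroblasts treated for 24 h.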

Decorin, DCN (gene 1634) = assay: BSK_MyoF_Decorin: BioMAP Diversity Plus: MyoF Assay for Decorin Biomarker Activity (AID 2284265); settings: primary human lung fibroblasts
Summary of the method: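 Lung fibroblast cultures, 24 h chemical exposure. Decorin by ELISA, positive fitting direction, DMSO baseline.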

[9] = BSK_MyoF_SRB: Viability Assessment in the BioMAP Diversity Plus: MyoF Assay (AID 2284267); settings: primary human lung fibroblasts;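 further: total protein by SRB absorbance in parallel cultures as cytotoxicity measure; cells assessed 24 h after compound addition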
Summary of the method: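 Cytotoxicity in primary human lung fibroblasts is gauged by SRB total-protein staining 24 h after dosing, with DMSO as the negative control.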

[10] = read-out: Monokine induced gamma interferon (MIG), CXCL9 (gene 4283); assay: BSK_KF3CT_MIG: BioMAP Diversity Plus: KF3CT Assay for Monokine induced gamma interferon (MIG) Biomarker Activity (AID 2284248); settings: primary human keratinocytes with fibroblasts
Summary of the method: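 The assay uses a co-culture of human keratinocytes and foreskin fibroblasts. Measurement occurs 24 hours after dosing, with MIG detected by ELISA and the DMSO control as baseline.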

[11] = read-out: Collagen I, COL1A1 (gene 1277); assay: BSK_hDFCGF_CollagenI: BioMAP Diversity Plus: hDFCGF Assay for Collagen I Biomarker Activity (AID 2284250); settings: primary human foreskin fibroblasts
Summary of the method: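 Cells were primary human foreskin fibroblasts treated for 24 h. Collagen I levels were then determined by ELISA and compared against DMSO controls.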

[12] = read-out: Interferon-inducible T-cell alpha chemoattractant (ITAC), CXCL11 (gene 6373); assay: BSK_hDFCGF_ITAC: BioMAP Diversity Plus: hDFCGF Assay for Interferon-inducible T-cell alpha chemoattractant (ITAC) Biomarker Activity (AID 2284251); settings: primary human foreskin fibroblasts
Summary of the method: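 Primary human foreskin fibroblasts (hDFCGF system) treated for 24 h; I-TAC quantified by ELISA. Gain-direction fitting versus DMSO; parallel SRB staining of total protein flagged overt cytotoxicity.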

[13] = read-out: Plasminogen activator inhibitor-1 (PAI1), SERPINE1 (gene 5054); assay: BSK_KF3CT_PAI1: BioMAP Diversity Plus: KF3CT Assay for Plasminogen activator inhibitor-1 (PAI1) Biomarker Activity (AID 2284252); settings: primary human keratinocytes with fibroblasts
Summary of the method: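 Signal is PAI-1 detected by ELISA in a human skin-derived keratinocyte/fibroblast co-culture, 24 h after dosing; DMSO served as negative control and baseline.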

[14] = read-out: Interleukin-8 (IL8), CXCL8 (gene 3576); assay: BSK_KF3CT_IL8: BioMAP Diversity Plus: KF3CT Assay for Interleukin-8 (IL8) Biomarker Activity (AID 2284254); settings: primary human keratinocytes with fibroblasts
Summary of the method: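 ELISA detection of IL-8 from a human skin co-culture, keratinocytes with foreskin fibroblasts, at 24 h following chemical exposure, with gain of signal scored against DMSO controls.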

[15] = CCTE_Mundy_HCI_Cortical_NOG_BPCount: CCTE's Neurite Outgrowth Assay in rat cortical cells for Branch Point Count, Mundy Lab (AID 2284237)
Summary of the method: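 Measured 50.33 h after dosing, this morphology endpoint uses rat primary cortical cultures labelled for betaIII-tubulin. Branch points are quantified by high-content imaging, with DMSO as negative control and baseline.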

[16] = CCTE_Mundy_HCI_hNP1_Casp3_7: CCTE's Caspase-Glo 3/7 Assay in human neuroprogenitor cells for Apoptosis, Mundy Lab (AID 2284240)
Summary of the method: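 Luminescent caspase-3/7 readout, 26.5 h post-dose, in human neural progenitor cells from WA09 embryonic stem cells. Cells grew 40–44 h at 37 °C, 5% CO2 before chemical addition. Activity analysed as signal increase over DMSO baseline.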

[17] = CCTE_Mundy_HCI_hNP1_CellTiter: CCTE's Cell Titer-Glo 2 Assay in human neuroprogenitor cells for Viability, Mundy Lab (AID 2284241; active means hit-call score of the fitted dose curve at least 0.9, where 1 is the maximum)
Summary of the method: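 Viability read as luminescent ATP content (CellTiter-Glo, 30 min room temperature) twenty-four hours after dosing, relative to DMSO. Cells: WA09-derived hNP1 neuroprogenitors on poly-L-ornithine/laminin, plated 40 to 44 hours before chemical.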

Measured: AC50

CCOc1nc(F)cc2nc(S(=O)(=O)Nc3c(Cl)cccc3C(=O)OC)nn12
inactive: [1] | [2] | [3] | [4] | [5] | [6] | [7] | [8] | Decorin, DCN (gene 1634) | [9]

CCO[Si](C)(OCC)OCC
inactive: [10] | [11] | [12] | [13] | [14]

CC1OC1C1CCC2(C)OC2C1 (stereo not drawn)
inactive: [1] | [2] | [3] | [4] | [5] | [6] | [7] | [8] | Decorin, DCN (gene 1634) | [9]

CCCCNc1ccc(NCCCC)c2c1C(=O)c1ccccc1C2=O
inactive: [1] | [2] | [3] | [4] | [5] | [6] | [7] | [8] | Decorin, DCN (gene 1634) | [9]

N#[N+]c1ccc2c(S(=O)(=O)[O-])cccc2c1O
inactive: [1] | [2] | [3] | [4] | [5] | [6] | [7] | [8] | Decorin, DCN (gene 1634) | [9]

N[C@H]1C(O)O[C@H](CO)[C@H](O)[C@@H]1O (stereo partly drawn)
inactive: [15] | [16] | [17]

CCCCC/C=C\C/C=C\CCCCCCCC(=O)OC
inactive: [6] | [7] | [8] | Decorin, DCN (gene 1634) | [9]
active: [1] 27.1 µM | [2] 20 µM | [3] 25.2 µM | [4] 29.4 µM | [5] 28.9 µM

O=C(Cl)c1cc(C(=O)Cl)cc(C(=O)Cl)c1
inactive: Decorin, DCN (gene 1634)
active: [1] 30.7 µM | [2] 33.2 µM | [3] 29.5 µM | [4] 35.1 µM | [5] 29.7 µM | [6] 36.9 µM | [7] 30 µM | [8] 39.1 µM | [9] 34.7 µM

O=C1CCCN1CCO
inactive: [10] | [11] | [12] | [13] | [14]

CC(C)C(=O)C(C)C
inactive: [1] | [2] | [3] | [4] | [5] | [6] | [7] | [8] | Decorin, DCN (gene 1634) | [9]

c1ccc(-c2ccccn2)nc1
inactive: [1] | [2] | [4] | [5] | [6] | [7] | [8] | Decorin, DCN (gene 1634) | [9]
active: [3] 27.6 µM

CCCCC(CC)COCC1CO1 (stereo not drawn)
inactive: [10] | [11] | [12] | [13] | [14]

CC(C)(c1cc(Br)c(OCCO)c(Br)c1)c1cc(Br)c(OCCO)c(Br)c1
active: [1] 6.65 µM | [2] 7.69 µM | [3] 23.8 µM | [4] 10.7 µM | [5] 18.7 µM | [6] 9.52 µM | [7] 9.43 µM | [8] 9.61 µM | Decorin, DCN (gene 1634) 9.76 µM | [9] 5.78 µM

C=C[Si](OC(C)=O)(OC(C)=O)OC(C)=O
inactive: [10] | [11] | [12] | [13] | [14]

O=Nc1ccc(O)cc1
inactive: [1] | [2] | [3] | [4] | [5] | [6] | [7] | [8] | Decorin, DCN (gene 1634) | [9]

C/C=C\C/C=C/CCCCCCCCOC(C)=O
active: [3] 25.5 µM | [4] 31.9 µM | [5] 31.6 µM | [8] 20 µM
inactive: [1] | [2] | [6] | [7] | Decorin, DCN (gene 1634) | [9]

C=CCOc1c(Br)cc(Br)cc1Br
inactive: [5] | Decorin, DCN (gene 1634)
active: [1] 20 µM | [2] 26.2 µM | [3] 26.8 µM | [4] 24.4 µM | [6] 34 µM | [7] 5.88 µM | [8] 26.6 µM | [9] 27.7 µM

C#CC1(O)CC[C@H]2[C@@H]3CCC4=CCCC[C@@H]4[C@H]3CC[C@@]21C (stereo partly drawn)
active: [1] 22.4 µM | [2] 31.8 µM | [3] 28.6 µM | [4] 32.2 µM | [5] 31.6 µM | [6] 33 µM | [8] 32 µM | Decorin, DCN (gene 1634) 31.4 µM | [9] 30.1 µM
inactive: [7]

O=c1c2ccccc2oc2ccccc12
inactive: [1] | [2] | [4] | [5] | [6] | [7] | [8] | Decorin, DCN (gene 1634) | [9]
active: [3] 3.97 µM
